Many of the other results were omitted from the sample, so hits are more common in it than they were.
IDE_exosite_FP = exo-site inhibitors of human insulin-degrading enzyme; P14735; purified IDE, FL-6b probe fluorescence polarization; stronger effect = lower value; z-score at 20 µM; 6.3% of 17,000 active;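 active means z-score of -3 or lower, meaning strong loss of probe binding signal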;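 further: His-tagged human IDE residues 42-1019 made in E. coli with 30 nM FL-6b probe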
* marks the source's active call; other numbers are inactive results.

SMILES IDE_exosite_FP
CN1C(=O)c2cc(NC(=O)Cc3cccs3)ccc2OC[C@H]2O[C@H](CC(=O)NCCc3ccncc3)CC[C@@H]21 1.8
Cc1ccccc1-c1ccc([C@H]2[C@@H](CO)N3C(=O)CN(C(=O)c4cccnc4)C[C@H]23)cc1 -17*
O=C(Nc1ccc(F)cc1)N1CCCCN2[C@H](CO)[C@@H](c3ccc(C#Cc4ccccc4)cc3)[C@@H]2C1 3.6
COc1ccc(-c2ccc([C@H]3[C@@H](CO)N4C(=O)CNC[C@H]34)cc2)cc1 -3.2*
O=C(CC1CC1)N1CC(=O)N2[C@H](CO)[C@@H](c3ccc(C#Cc4cccc(F)c4)cc3)[C@H]2C1 -2.1
COc1cccc(C#Cc2ccc([C@@H]3[C@@H](CO)N4C(=O)CN(C(C)=O)C[C@H]34)cc2)c1 -0.98
O=C(c1cccnc1)N1CC(=O)N2[C@H](CO)[C@H](c3ccc(-c4ccc(F)cc4)cc3)[C@@H]2C1 0.28
CN(C)C(=O)c1cccc(-c2ccc3c(c2)[C@@H]2[C@@H](CCN2C(=O)Cc2ccccc2)[C@H](CO)N3)c1 1.8
CCS(=O)(=O)N1CC(=O)N2[C@H](C1)[C@H](c1ccc(C#Cc3cccc(F)c3)cc1)[C@@H]2CO -5.4*
C[C@@H]1CCCCO[C@H](CN(C)C(=O)c2ccncc2)[C@H](C)CN([C@@H](C)CO)C(=O)c2cc(NC(=O)CCC(F)(F)F)ccc2O1 0.14
CO[C@@H](CN(C)S(=O)(=O)c1ccc(C)cc1)[C@@H](C)CN(C(=O)Nc1ccccc1F)[C@H](C)CO 0.71
COc1ccc2c3c(n(C)c2c1)[C@H](CO)N(Cc1ccccc1F)CC31CCN(C(=O)C2CCOCC2)CC1 -0.89
O=C(c1ccncc1)N1CCCCN2[C@H](CO)[C@H](c3ccc(-c4ccccc4)cc3)[C@@H]2C1 2.5
N#C[C@H]1[C@@H](c2ccc(-c3ccccc3F)cc2)[C@@H](CO)N1C(=O)C1CCC1 -0.81
CCC(=O)NC[C@@H]1[C@H](c2ccc(C3=CCCC3)cc2)[C@H](CO)N1C(C)=O 2.1
O=C(C1CCOCC1)N1CC(=O)N2[C@@H](CO)[C@H](c3ccc(C#Cc4cccc(F)c4)cc3)[C@@H]2C1 -6.6*
COCC(=O)N1CCCCN2[C@H](CO)[C@H](c3ccc(-c4cccc(C)c4)cc3)[C@@H]2C1 1.6
COc1ccc(CNC(=O)N(C)C[C@@H]2OCc3ccccc3-c3c(n(C)c4ccccc34)C(=O)N([C@H](C)CO)C[C@@H]2C)cc1 0.43
COCC(=O)N1CC(=O)N2[C@@H](CO)[C@@H](c3ccc(C#CCc4ccccc4)cc3)[C@@H]2C1 -4.7*
CCCNC(=O)N1CC(=O)N2[C@H](C1)[C@H](c1ccc(C#CCC3CCCC3)cc1)[C@@H]2CO -0.96
COc1cccc(C#Cc2ccc([C@H]3[C@@H](CO)N4C(=O)CN(C(=O)Cc5ccccc5)C[C@@H]34)cc2)c1 1.4
COc1ccc(NC(=O)N2CC(=O)N3[C@H](C2)[C@H](c2ccc(-c4ccccc4)cc2)[C@@H]3CO)cc1 0.54
C[C@@H]1CCCCO[C@H](CN(C)S(=O)(=O)c2cn(C)cn2)[C@@H](C)CN([C@@H](C)CO)C(=O)c2cc(NC(=O)Nc3cccc4ccccc34)ccc2O1 -0.62
O=C(c1cnccn1)N1CC(=O)N2[C@H](C1)[C@@H](c1ccc(-c3cccc(F)c3)cc1)[C@@H]2CO -4*
CC(=O)NC[C@H]1[C@H](c2ccc(-c3ccccc3F)cc2)[C@H](CO)N1C(C)=O 3.9
SMILES IDE_exosite_FP
COc1ccccc1-c1ccc([C@H]2[C@@H](C#N)N(C(=O)C3CCOCC3)[C@H]2CO)cc1 -6.9*
O=C(Nc1cc(F)ccc1F)N1CC(=O)N2[C@@H](CO)[C@H](c3ccc(-c4cccnc4)cc3)[C@@H]2C1 1.6
CCC(=O)N1CC(=O)N2[C@H](C1)[C@H](c1ccc(C#Cc3cccnc3)cc1)[C@@H]2CO -3*
C[C@@H]1CCCCO[C@H](CN(C)Cc2ccc(C(F)(F)F)cc2)[C@H](C)CN([C@H](C)CO)C(=O)c2cc(NC(=O)Nc3cccc4ccccc34)ccc2O1 0.93
O=C(N[C@H]1CC[C@H](CCNS(=O)(=O)c2ccc(F)cc2)O[C@@H]1CO)C1CCC1 1.1
O=S(=O)(Cc1ccccc1)N1CCCCN2[C@@H](CO)[C@@H](c3ccc(C#Cc4ccccc4)cc3)[C@@H]2C1 3.3
CN(C)CC(=O)N1[C@H](CO)[C@@H](c2ccccc2-c2ccc(C(=O)N(C)C)cc2)[C@@H]1C#N -0.82
O=C(C1CCC1)N1CC(=O)N2[C@H](CO)[C@@H](c3ccc(Br)cc3)[C@H]2C1 -0.54
COc1cc(CN2CC3(CN(C(=O)CN4CCOCC4)C3)c3c(n(C)c4cc(OC)ccc34)[C@H]2CO)cc(OC)c1 -0.49
O=C(C1CC1)N1CC(=O)N2[C@H](CO)[C@@H](c3ccc(C#CCc4ccccc4)cc3)[C@H]2C1 0.018
OC[C@@H]1[C@H](c2ccc(-c3ccccc3F)cc2)[C@@H]2CN(Cc3cccnc3)CCCCN12 -1.2
C[C@@H]1CN([C@@H](C)CO)C(=O)c2cc(NS(=O)(=O)c3cccs3)ccc2O[C@@H](C)CCCCO[C@@H]1CN(C)C(=O)c1ccncc1 1.3
CCCC#Cc1ccc([C@@H]2[C@@H](CO)N3CCCCN(Cc4ccncc4)C[C@H]23)cc1 3.3

Compound activity deposited in PubChem by Broad Institute.
